# What was measured:
# Assay in all cases: DAPPL (digital affinity profiling via proximity ligation, sequencing); 10 mM Tris-HCl pH 7.5, 50 mM NaCl, 1 mM DTT, 4% glycerol, room temperature, 30 min; GST-TFs on glutathione beads, 16-mer random dsDNA library, 0.1% formaldehyde crosslink after washing; high values mean tight binding
# [1] = biological target: T1, FLI1 (Homo sapiens, UniProt Q01543 1-452); details: protein: recombinant; tags: N-terminal GST; dsDNA, one strand shown
# T1 sequence: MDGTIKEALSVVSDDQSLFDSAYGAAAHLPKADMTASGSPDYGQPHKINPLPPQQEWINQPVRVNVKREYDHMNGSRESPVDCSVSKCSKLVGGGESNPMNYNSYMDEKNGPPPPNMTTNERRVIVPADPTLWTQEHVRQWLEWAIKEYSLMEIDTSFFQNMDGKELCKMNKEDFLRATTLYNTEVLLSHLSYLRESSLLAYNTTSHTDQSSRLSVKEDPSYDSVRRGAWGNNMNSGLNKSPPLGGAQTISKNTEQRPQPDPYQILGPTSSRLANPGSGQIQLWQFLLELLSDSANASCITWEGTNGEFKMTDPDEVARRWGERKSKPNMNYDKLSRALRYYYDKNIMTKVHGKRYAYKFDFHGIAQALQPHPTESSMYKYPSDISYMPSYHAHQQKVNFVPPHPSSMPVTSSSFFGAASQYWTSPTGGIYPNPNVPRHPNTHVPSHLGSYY
# Procedure, shortened: (§1)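 Each value of binding signal is a hexamer's read frequency for a factor divided by the same hexamer's frequency in the tag-only sample. Barcoded, bead-captured GST fusions of human transcription factors made in yeast were pooled with that sample and incubated with 200 nmole of a random double-stranded 16-mer DNA library in Tris/NaCl/DTT/glycerol buffer at room temperature for 30 min. Washing, 0.1% formaldehyde crosslinking, proximity ligation, PCR and Illumina NextSeq500 sequencing followed.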
# [2] = biological target: T2, ELK1 (Homo sapiens, UniProt P19419 1-428); details: protein: recombinant; tags: N-terminal GST; dsDNA, one strand shown
# T2 sequence: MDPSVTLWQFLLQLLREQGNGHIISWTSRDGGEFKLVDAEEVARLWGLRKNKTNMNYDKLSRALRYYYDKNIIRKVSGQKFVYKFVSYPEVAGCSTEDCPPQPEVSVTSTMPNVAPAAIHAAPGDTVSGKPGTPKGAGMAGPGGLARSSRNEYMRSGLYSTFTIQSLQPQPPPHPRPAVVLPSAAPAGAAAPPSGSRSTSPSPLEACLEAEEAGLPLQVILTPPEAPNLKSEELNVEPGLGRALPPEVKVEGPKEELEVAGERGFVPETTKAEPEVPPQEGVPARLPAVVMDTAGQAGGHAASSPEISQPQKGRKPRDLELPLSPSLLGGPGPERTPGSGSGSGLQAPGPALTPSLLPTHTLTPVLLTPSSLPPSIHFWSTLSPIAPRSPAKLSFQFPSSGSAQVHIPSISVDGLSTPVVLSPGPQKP
# Procedure, shortened: as §1
# [3] = biological target: T3, GABPA (Homo sapiens, UniProt Q06546 1-454); details: protein: recombinant; tags: N-terminal GST; dsDNA, one strand shown
# T3 sequence: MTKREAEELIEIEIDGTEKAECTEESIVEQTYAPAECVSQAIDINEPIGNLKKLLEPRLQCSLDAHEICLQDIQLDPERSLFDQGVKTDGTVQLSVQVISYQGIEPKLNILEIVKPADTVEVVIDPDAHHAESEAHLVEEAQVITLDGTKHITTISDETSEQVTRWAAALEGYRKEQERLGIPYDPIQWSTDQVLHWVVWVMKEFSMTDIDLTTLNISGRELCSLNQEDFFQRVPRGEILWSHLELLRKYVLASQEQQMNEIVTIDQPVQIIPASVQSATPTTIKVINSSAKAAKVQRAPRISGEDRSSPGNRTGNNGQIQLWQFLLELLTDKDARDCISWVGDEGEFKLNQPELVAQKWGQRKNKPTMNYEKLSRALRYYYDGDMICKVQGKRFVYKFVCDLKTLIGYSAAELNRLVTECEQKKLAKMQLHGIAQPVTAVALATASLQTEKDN
# Procedure, shortened: as §1
# [4] = biological target: T4, ERG (Homo sapiens, UniProt P11308 1-479); details: protein: recombinant; tags: N-terminal GST; dsDNA, one strand shown
# T4 sequence: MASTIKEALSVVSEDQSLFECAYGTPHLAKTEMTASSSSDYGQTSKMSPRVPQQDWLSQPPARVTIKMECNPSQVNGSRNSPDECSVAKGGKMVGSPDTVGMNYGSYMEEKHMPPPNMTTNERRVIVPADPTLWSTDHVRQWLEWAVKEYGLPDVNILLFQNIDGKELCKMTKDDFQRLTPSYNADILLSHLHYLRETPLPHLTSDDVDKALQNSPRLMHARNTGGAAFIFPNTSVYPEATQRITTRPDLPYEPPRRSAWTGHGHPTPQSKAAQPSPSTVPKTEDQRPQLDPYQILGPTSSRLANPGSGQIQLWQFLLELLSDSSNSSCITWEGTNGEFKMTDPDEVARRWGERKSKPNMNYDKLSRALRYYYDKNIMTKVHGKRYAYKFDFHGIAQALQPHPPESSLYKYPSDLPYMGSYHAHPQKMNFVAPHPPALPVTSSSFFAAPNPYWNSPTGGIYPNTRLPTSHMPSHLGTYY
# Procedure, shortened: as §1
# [5] = biological target: ELF1 (Homo sapiens, UniProt P32519 1-619); details: protein: recombinant; tags: N-terminal GST; dsDNA, one strand shown
# ELF1, sequence (P32519 whole entry): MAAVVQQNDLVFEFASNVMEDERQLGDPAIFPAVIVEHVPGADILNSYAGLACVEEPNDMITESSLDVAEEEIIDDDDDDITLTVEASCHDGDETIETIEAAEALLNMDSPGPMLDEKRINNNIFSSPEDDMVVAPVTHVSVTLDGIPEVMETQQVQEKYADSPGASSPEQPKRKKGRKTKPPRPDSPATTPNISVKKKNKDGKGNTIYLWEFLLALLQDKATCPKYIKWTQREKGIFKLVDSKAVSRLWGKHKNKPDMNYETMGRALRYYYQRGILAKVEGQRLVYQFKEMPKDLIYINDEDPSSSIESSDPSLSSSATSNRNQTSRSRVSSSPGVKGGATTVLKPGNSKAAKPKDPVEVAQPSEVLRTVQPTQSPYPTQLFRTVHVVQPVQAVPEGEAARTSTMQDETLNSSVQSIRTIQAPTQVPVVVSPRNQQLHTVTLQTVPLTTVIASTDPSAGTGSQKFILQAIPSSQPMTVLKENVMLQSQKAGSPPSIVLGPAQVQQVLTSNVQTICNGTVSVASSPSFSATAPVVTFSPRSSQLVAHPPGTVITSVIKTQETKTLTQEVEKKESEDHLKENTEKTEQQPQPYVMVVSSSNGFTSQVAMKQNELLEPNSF
# Procedure, shortened: as §1
# [6] = biological target: T5, EHF (Homo sapiens, UniProt Q9NZC4 1-300); details: protein: recombinant; tags: N-terminal GST; dsDNA, one strand shown
# T5 sequence: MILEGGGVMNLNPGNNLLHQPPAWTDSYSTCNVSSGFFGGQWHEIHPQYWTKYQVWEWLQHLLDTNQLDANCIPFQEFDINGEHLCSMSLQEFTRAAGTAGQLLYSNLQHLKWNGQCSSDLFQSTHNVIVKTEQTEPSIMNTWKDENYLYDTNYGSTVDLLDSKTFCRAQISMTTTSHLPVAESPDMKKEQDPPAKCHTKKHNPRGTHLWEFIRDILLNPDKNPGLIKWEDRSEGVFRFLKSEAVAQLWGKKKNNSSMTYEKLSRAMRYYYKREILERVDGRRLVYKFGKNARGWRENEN
# Procedure, shortened: as §1
# [7] = biological target: SPI1 (Homo sapiens, UniProt P17947 1-270); details: protein: recombinant; tags: N-terminal GST; dsDNA, one strand shown
# Procedure, shortened: as §1
# [8] = biological target: SPIB (Homo sapiens, UniProt Q01892 1-262); details: protein: recombinant; tags: N-terminal GST; dsDNA, one strand shown
# SPIB, sequence (Q01892 whole entry): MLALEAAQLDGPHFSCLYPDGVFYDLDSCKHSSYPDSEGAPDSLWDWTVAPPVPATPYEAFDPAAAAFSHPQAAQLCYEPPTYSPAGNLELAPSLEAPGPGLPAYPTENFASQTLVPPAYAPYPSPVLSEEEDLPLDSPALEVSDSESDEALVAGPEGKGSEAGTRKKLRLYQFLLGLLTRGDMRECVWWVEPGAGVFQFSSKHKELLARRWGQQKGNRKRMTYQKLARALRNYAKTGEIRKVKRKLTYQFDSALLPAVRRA
# Procedure, shortened: as §1
# [9] = biological target: T6, ELK3 (Homo sapiens, UniProt P41970 1-407); details: protein: recombinant; tags: N-terminal GST; dsDNA, one strand shown
# T6 sequence: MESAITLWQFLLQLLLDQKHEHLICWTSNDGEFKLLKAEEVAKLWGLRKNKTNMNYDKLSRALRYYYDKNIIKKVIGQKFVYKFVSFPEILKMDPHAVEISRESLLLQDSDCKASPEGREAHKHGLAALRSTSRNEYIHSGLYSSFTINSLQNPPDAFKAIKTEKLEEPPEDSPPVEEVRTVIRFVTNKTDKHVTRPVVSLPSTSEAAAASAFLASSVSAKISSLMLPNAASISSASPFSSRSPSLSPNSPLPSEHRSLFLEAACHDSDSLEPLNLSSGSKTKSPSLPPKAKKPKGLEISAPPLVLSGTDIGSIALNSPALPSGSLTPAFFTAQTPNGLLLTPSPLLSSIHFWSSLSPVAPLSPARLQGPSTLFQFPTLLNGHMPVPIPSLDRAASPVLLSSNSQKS
# Procedure, shortened: as §1
# [10] = biological target: T7, FEV (Homo sapiens, UniProt Q99581 1-238); details: protein: recombinant; tags: N-terminal GST; dsDNA, one strand shown
# T7 sequence: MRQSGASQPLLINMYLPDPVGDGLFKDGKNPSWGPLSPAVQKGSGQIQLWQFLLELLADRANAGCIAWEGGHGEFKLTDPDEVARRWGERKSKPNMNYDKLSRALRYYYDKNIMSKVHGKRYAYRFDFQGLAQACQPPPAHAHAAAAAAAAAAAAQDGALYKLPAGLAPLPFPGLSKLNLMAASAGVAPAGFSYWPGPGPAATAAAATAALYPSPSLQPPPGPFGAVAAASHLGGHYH
# Procedure, shortened: as §1
# [11] = biological target: ETV5 (Homo sapiens, UniProt P41161 1-510); details: protein: recombinant; tags: N-terminal GST; dsDNA, one strand shown
# ETV5, sequence (P41161 whole entry): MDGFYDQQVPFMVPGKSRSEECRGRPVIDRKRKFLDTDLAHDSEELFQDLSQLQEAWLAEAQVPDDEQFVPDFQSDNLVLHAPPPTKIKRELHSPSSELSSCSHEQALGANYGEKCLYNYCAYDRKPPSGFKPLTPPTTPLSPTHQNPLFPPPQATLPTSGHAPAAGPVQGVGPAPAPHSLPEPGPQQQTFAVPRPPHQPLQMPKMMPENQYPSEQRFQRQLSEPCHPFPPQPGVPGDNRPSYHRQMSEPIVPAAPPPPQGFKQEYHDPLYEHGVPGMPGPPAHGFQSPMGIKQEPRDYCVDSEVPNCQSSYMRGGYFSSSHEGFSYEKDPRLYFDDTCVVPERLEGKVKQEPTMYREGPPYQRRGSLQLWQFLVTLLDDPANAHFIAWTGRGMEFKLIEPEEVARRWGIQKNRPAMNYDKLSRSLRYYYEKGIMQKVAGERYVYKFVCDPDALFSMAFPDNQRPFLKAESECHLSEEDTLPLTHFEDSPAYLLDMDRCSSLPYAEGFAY
# Procedure, shortened: as §1
# [12] = biological target: HSF1 (Homo sapiens, UniProt Q00613 1-529); details: protein: recombinant; tags: N-terminal GST; chain copies: 3; dsDNA, one strand shown
# HSF1, sequence (Q00613 whole entry): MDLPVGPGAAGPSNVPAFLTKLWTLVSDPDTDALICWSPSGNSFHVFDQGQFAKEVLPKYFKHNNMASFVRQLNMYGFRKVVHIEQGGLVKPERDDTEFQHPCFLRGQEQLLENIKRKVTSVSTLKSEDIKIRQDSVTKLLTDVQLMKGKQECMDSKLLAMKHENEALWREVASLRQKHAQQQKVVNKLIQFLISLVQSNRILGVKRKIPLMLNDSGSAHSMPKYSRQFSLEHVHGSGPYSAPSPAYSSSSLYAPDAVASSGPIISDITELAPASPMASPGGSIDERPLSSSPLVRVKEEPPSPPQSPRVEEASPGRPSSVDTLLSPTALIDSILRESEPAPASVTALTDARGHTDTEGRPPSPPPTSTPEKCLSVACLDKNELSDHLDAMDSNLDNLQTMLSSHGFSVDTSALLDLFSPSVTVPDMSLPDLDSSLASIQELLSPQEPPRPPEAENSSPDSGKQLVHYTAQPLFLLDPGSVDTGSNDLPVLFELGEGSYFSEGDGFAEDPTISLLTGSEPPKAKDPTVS
# Procedure, shortened: as §1
# [13] = biological target: T8, SPIC (Homo sapiens, UniProt Q8N5J4 1-248); details: protein: recombinant; tags: N-terminal GST; dsDNA, one strand shown
# T8 sequence: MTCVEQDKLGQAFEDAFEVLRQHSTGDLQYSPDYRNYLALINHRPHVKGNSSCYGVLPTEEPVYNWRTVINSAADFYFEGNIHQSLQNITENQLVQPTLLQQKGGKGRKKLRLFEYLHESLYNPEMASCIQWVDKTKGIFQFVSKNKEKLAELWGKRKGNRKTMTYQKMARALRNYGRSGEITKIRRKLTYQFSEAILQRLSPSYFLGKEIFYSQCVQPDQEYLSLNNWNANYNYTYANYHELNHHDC
# Procedure, shortened: as §1
# [14] = biological target: ELF4 (Homo sapiens, UniProt Q99607 1-663); details: protein: recombinant; tags: N-terminal GST; dsDNA, one strand shown
# ELF4, sequence (Q99607 whole entry): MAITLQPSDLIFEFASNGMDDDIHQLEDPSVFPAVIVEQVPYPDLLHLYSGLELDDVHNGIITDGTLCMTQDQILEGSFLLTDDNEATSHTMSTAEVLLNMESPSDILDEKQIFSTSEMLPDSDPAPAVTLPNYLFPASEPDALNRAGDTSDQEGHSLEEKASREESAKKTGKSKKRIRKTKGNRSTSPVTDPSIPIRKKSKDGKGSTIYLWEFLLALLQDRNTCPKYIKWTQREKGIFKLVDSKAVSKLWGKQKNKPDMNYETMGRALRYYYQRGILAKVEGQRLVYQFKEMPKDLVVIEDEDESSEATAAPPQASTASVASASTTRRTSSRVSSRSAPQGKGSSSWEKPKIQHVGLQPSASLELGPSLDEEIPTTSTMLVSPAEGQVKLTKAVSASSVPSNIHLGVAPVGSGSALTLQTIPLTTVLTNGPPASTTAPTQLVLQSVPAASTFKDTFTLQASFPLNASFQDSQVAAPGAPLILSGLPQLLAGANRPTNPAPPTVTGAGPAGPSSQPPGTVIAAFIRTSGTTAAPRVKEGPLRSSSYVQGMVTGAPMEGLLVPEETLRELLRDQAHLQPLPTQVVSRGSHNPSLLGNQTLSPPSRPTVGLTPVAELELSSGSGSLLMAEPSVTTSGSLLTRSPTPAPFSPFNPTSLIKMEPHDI
# Procedure, shortened: as §1
# [15] = biological target: T9, ELK4 (Homo sapiens, UniProt P28324-2 1-405); details: protein: recombinant; tags: N-terminal GST; dsDNA, one strand shown
# T9 sequence: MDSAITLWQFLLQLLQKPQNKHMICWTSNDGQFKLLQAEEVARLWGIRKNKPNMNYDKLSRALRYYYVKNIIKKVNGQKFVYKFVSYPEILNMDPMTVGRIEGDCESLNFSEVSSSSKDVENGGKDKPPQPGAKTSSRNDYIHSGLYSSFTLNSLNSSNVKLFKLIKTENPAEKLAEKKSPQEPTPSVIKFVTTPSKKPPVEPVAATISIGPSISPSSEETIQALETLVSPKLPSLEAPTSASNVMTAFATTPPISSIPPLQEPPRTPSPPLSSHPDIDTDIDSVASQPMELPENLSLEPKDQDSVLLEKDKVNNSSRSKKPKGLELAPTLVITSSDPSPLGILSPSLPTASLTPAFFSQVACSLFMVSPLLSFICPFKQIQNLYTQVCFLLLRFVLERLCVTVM
# Procedure, shortened: as §1
# [16] = biological target: T10, ETV2 (Homo sapiens, UniProt O00321 1-342); details: protein: recombinant; tags: N-terminal GST; dsDNA, one strand shown
# T10 sequence: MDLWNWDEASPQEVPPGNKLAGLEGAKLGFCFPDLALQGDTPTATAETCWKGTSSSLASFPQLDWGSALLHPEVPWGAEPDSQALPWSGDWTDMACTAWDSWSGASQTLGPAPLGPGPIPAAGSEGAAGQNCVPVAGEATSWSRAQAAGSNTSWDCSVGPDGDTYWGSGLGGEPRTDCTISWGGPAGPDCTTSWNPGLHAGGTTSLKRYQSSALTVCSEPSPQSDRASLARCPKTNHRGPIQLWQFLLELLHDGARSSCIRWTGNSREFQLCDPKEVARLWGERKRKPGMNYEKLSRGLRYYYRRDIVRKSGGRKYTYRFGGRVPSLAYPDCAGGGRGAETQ
# Procedure, shortened: as §1
# [17] = biological target: T11, ELF3 (Homo sapiens, UniProt P78545 1-371); details: protein: recombinant; tags: N-terminal GST; dsDNA, one strand shown
# T11 sequence: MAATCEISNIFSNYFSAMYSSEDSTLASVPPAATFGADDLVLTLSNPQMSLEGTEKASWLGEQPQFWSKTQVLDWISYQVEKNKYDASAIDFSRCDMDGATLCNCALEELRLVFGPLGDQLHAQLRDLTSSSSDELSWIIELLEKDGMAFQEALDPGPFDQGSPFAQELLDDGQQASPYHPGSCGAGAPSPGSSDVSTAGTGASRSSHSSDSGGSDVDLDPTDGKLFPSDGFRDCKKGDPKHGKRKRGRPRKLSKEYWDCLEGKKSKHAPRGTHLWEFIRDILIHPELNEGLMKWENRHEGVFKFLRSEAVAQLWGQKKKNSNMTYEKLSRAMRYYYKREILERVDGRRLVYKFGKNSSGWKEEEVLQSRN
# Procedure, shortened: as §1
# [18] = biological target: CRX (Homo sapiens, UniProt O43186 1-299); details: protein: recombinant; tags: N-terminal GST; dsDNA, one strand shown
# CRX, sequence (O43186 whole entry): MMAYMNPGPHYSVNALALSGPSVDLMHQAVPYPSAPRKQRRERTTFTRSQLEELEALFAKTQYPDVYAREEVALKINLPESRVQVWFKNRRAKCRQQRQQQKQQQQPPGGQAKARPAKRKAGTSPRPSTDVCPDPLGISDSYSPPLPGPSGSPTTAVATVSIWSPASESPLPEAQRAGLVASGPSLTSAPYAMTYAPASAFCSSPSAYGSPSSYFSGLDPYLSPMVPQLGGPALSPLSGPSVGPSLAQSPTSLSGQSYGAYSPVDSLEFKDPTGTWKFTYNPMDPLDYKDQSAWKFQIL
# Procedure, shortened: as §1
# [19] = biological target: ETV1 (Homo sapiens, UniProt P50549 1-477); details: protein: recombinant; tags: N-terminal GST; dsDNA, one strand shown
# ETV1, sequence (P50549 whole entry): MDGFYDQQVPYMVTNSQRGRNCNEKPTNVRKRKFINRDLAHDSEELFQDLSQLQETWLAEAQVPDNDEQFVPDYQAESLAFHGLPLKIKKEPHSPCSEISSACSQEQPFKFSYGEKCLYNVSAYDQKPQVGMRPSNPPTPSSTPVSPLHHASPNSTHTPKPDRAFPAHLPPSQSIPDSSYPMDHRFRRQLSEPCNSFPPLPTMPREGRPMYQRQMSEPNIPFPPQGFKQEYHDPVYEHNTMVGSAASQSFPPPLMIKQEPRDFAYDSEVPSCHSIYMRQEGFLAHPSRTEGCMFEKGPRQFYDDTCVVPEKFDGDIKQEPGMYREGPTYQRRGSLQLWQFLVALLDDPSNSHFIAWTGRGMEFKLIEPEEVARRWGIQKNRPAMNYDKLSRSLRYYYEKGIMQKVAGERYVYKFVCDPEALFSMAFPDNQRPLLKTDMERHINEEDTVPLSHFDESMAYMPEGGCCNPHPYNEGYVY
# Procedure, shortened: as §1
sequence,measurement,setting,value
CCCGGA,binding signal,[1],"2.74 fold enrichment (6-mer frequency, TF over GST control)"
same,binding signal,[2],"2.61 fold enrichment (6-mer frequency, TF over GST control)"
same,binding signal,[3],"2.61 fold enrichment (6-mer frequency, TF over GST control)"
same,binding signal,[4],"2.99 fold enrichment (6-mer frequency, TF over GST control)"
same,binding signal,[5],"2.87 fold enrichment (6-mer frequency, TF over GST control)"
same,binding signal,[6],"2.95 fold enrichment (6-mer frequency, TF over GST control)"
same,binding signal,[7],"2.47 fold enrichment (6-mer frequency, TF over GST control)"
same,binding signal,[8],"3.06 fold enrichment (6-mer frequency, TF over GST control)"
same,binding signal,[9],"2.85 fold enrichment (6-mer frequency, TF over GST control)"
same,binding signal,[10],"2.77 fold enrichment (6-mer frequency, TF over GST control)"
same,binding signal,[11],"3.14 fold enrichment (6-mer frequency, TF over GST control)"
same,binding signal,[12],"1.14 fold enrichment (6-mer frequency, TF over GST control)"
same,binding signal,[13],"2.52 fold enrichment (6-mer frequency, TF over GST control)"
same,binding signal,[14],"2.6 fold enrichment (6-mer frequency, TF over GST control)"
same,binding signal,[15],"2.16 fold enrichment (6-mer frequency, TF over GST control)"
same,binding signal,[16],"2.55 fold enrichment (6-mer frequency, TF over GST control)"
same,binding signal,[17],"2.88 fold enrichment (6-mer frequency, TF over GST control)"
same,binding signal,[18],"1.03 fold enrichment (6-mer frequency, TF over GST control)"
same,binding signal,[19],"2.98 fold enrichment (6-mer frequency, TF over GST control)"

# Reference: publication PMC7862700, “An all-to-all approach to the identification of sequence-specific readers for epigenetic DNA modifications on cytosine”
